# According to ChEMBL document CHEMBL1201862, “PubChem BioAssay data set” (2004):
# Out of some 400,000 compounds screened, about 1,900 (0.47%) were called active. Not shown: some 14% with an inconclusive outcome. The rule behind the calls is not given here. This excerpt belongs to a sample that is enriched for actives.
# Molecular target: Ataxin-2 (Homo sapiens) (UniProt Q99700)
# Assay: qHTS for Inhibitors of ATXN expression.
# Format: functional
# Ataxin-2 (Homo sapiens), sequence (Q99700 whole entry): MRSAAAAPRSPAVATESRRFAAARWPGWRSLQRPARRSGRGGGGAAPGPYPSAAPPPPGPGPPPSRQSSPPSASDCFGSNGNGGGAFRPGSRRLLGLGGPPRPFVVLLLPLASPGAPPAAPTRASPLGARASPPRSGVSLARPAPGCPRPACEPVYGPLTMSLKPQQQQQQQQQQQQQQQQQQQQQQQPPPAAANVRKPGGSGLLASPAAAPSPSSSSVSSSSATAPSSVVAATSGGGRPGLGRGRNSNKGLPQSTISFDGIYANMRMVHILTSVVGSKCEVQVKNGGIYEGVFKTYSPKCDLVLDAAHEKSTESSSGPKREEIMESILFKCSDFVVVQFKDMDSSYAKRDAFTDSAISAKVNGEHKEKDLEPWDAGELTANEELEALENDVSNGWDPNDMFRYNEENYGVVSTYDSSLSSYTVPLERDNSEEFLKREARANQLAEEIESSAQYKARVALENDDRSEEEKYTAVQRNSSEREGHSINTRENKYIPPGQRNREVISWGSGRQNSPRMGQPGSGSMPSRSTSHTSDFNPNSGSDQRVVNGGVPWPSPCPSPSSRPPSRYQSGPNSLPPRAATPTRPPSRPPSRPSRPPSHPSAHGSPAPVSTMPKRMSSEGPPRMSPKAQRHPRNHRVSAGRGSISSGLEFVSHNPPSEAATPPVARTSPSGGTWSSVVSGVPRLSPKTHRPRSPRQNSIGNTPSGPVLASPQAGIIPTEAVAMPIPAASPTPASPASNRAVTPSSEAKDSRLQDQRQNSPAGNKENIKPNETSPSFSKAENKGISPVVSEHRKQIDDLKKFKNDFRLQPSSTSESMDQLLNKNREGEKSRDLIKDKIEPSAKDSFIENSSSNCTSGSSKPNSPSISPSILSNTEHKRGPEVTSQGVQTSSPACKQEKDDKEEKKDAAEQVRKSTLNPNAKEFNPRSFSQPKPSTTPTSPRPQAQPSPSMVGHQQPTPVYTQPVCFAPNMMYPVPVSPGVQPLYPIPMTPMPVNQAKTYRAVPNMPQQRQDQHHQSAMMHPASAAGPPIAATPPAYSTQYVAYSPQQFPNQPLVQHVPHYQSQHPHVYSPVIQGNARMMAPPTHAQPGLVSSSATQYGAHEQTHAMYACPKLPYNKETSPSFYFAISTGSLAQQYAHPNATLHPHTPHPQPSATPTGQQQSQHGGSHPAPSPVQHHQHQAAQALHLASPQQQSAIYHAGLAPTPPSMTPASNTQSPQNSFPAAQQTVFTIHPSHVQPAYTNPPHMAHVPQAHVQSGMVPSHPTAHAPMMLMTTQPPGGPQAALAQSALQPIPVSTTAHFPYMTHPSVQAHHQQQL
row,Structure (SMILES),Potency
1,COCCNC(=O)c1c(NC(=O)c2ccco2)n(Cc2ccccc2)c2nc3ccccc3nc12,inactive
2,CCOP(=O)(OCC)c1nc(-c2cccc3ccccc23)oc1N1CCOCC1,inactive
3,CCOCCSc1nc2c(c(-c3cccs3)c1C#N)CC/C2=C/c1cccs1,inactive
4,COc1ccc2[nH]c(C)c(CCNCc3cn(C)c4ccccc34)c2c1,17.8 µM (active)
5,CC(=O)C12CC(C)=C(C)CC1CC1C3CCC4=CC(=O)CCC4(C)C3CCC12C (configuration not stated),inactive
6,O=C1NCN(c2ccccc2)C12CCN(C(c1cc3ccccc3o1)c1nnnn1Cc1ccccc1)CC2 (configuration not stated),39.8 µM (active)
7,C/C(NCc1cccnc1)=C1/C(=O)NC(=O)N(c2ccc(Cl)cc2)C1=O,inactive
8,O=C1NC(=O)N(CCc2ccccc2)C(=O)/C1=C(O)/C=C/c1c[nH]c2ccccc12,inactive
9,O=[N+]([O-])c1ccc(Sc2nc3ccccc3o2)c([N+](=O)[O-])c1,25.1 µM (active)
10,CN1C(=O)C(=CNCCN2CCOCC2)C(=O)N(C)C1=S,inactive
11,O=C(c1ccc(C(F)(F)F)cc1)C1CCCN(Cc2ccncc2)C1 (configuration not stated),inactive
12,Cc1cc([N+](=O)[O-])c2ccccc2[n+]1[O-],31.6 µM (active)
13,O=C(NCc1ccccc1)c1cccn(Cc2cccc(Cl)c2)c1=O,inactive
14,CCCN=C1C(=O)C2=C(C(O)=C1C)N1CC3NC3[C@@]1(OC)C2COC(N)=O (some centres not stated),inactive
15,Cc1cc2c(C(F)(F)F)cc(=O)oc2c2c1NCCC2,inactive
16,COc1ccc(-n2c(/C=C/c3ccc(O)c(OC)c3)nc3ccccc3c2=O)cc1,inactive
17,c1ccc(-c2cc(-c3ccccc3)[n+](-c3ccccc3)c(-c3ccccc3)c2)cc1,25.1 µM (active)
18,CC(C)OCCCNC(=O)c1c(N)n(CC2CCCO2)c2nc3ccccc3nc12 (configuration not stated),inactive
19,COc1cc2c3c(c1OC)Oc1ccc(cc1)C[C@H]1c4c(cc(OC)c(OC)c4Oc4ccc(cc4)C[C@@H]3N(C)CC2)CCN1C,15.8 µM (active)
20,CC(C)CNC(=O)c1c(N)n(Cc2ccco2)c2nc3ccccc3nc12,inactive
21,CCC1(OC(=O)CN)C(=O)OCc2c1cc1n(c2=O)Cc2cc3ccccc3nc2-1 (configuration not stated),inactive
22,O=C(Cn1c(NCCCl)nc2ccccc21)c1ccc(Br)cc1,inactive
23,Cc1c(C)n(O)c2ccc3nonc3c12,inactive
24,O=C1NC(=S)N(c2ccccc2F)C(=O)/C1=C\c1cccs1,31.6 µM (active)

row,Structure (SMILES),Potency
1,CCOc1ccc(N/C=C2/C(=O)NC(=S)N(Cc3ccccc3)C2=O)cc1,inactive
2,O=C1NCN(c2ccccc2)C12CCN(C(c1ccccc1OC(F)(F)F)c1nnnn1Cc1ccccc1)CC2 (configuration not stated),39.8 µM (active)
3,C[n+]1c2cc(N)ccc2cc2ccc(N)cc21,inactive
4,Nc1c(C(=O)Nc2ccc(Cl)cc2)sc2nc3c(cc12)N1CCC3CC1,inactive
5,Oc1nc2ccccc2n1C1CCN(C(CCc2ccccc2)c2nnnn2-c2ccc3c(c2)OCCO3)CC1 (configuration not stated),39.8 µM (active)
6,CC[N+](C)(CC)CCC[n+]1c(-c2ccccc2)c2cc(N)ccc2c2ccc(N)cc21,11.2 µM (active)
7,O=[N+]([O-])/C=C/c1c(Cl)cccc1Cl,4.74 µM (active)
8,CN(C)C(=O)Oc1ccc2nnc3ccnn3c2c1,inactive
9,CCn1c(=O)oc2cc(NC(=O)CCl)ccc21,37.7 µM (active)
10,CCOC(=O)[C@]12Cc3ccccc3[C@H]1N(C(C)C)C(=O)c1cc(OC)ccc12,17.8 µM (active)
11,CCCCn1nnnc1C(c1cccc(OC)c1OC)N1CCC2(CC1)C(=O)NCN2c1ccccc1 (configuration not stated),39.8 µM (active)
12,Cc1cc(C)cc(N2C(=O)NC(=O)/C(=C/c3cccn3-c3ccc(Cl)cc3)C2=O)c1,39.8 µM (active)
13,Cc1c(CC(=O)N2C[C@H]3C[C@@H](C2)c2cccc(=O)n2C3)c(=O)oc2c(C)c(O)ccc12,inactive
14,C=CCc1ccccc1OCCn1c(C2CC(=O)N(Cc3ccc(F)cc3)C2)nc2ccccc21 (configuration not stated),39.8 µM (active)
15,O=c1c2ccccc2nc(/C=C/c2ccc(O)c(O)c2)n1-c1ccccc1,inactive
16,O=C1NC(=S)NC(=O)C1=NNc1ccc2c(c1)OCCO2,44.7 µM (active)
17,Cc1nc2cc(OC(=O)N(C)Cc3cccc(-c4ccncc4)c3)ccc2s1,39.8 µM (active)
18,CC1=NCCc2c1[nH]c1cc(O)ccc21,inactive
19,Oc1nc2ccccc2n1C1CCN(C(c2cccs2)c2nnnn2Cc2ccccc2)CC1 (configuration not stated),22.4 µM (active)
20,O=C1NC(=O)C(=CNc2cc(F)cc(F)c2)C(=O)N1,inactive
21,O=C(NCC1=C(c2ccc3ccccc3c2)C[C@@H]2CC[C@H]1N2Cc1ccco1)c1ccc([N+](=O)[O-])cc1,31.6 µM (active)
22,COCCNC(=O)c1c(N)n(CCC(C)C)c2nc3ccccc3nc12,inactive
23,O=C(Cc1cc(=O)oc2cc(O)ccc12)NN=Cc1ccc(N(CCCl)CCCl)cc1,inactive
